PubChem BioAssay AID2073 (Sanford-Burnham Center for Chemical Genomics, 2009)
“And” between values parts separate entries of the source, which are not always exact repeats. Equal values may be shown once. Screen size: about 290,000 compounds; about 570 (0.2%) were called active. About 1% were inconclusive and are not listed. Rule as the data show it: active = inhibition mostly above about 51% (no sharp cut-off); inconclusive = no clear call, values can overlap the other calls; inactive = mostly below about 53%. Only a selection was taken, and actives are over-represented in it overall.

Molecular target: Voltage-dependent N-type calcium channel subunit alpha-1B (Homo sapiens) (UniProt Q00975)
Test: inhibitors of Mint1-CaV2.2 protein interaction, biochemical, HTRF (AID 2073)
Conditions: at 20 µM, stronger effect = higher value
[1] = measured here: average of repeat tests

Chain of Voltage-dependent N-type calcium channel subunit alpha-1B (Homo sapiens) (Q00975 whole entry, looked up): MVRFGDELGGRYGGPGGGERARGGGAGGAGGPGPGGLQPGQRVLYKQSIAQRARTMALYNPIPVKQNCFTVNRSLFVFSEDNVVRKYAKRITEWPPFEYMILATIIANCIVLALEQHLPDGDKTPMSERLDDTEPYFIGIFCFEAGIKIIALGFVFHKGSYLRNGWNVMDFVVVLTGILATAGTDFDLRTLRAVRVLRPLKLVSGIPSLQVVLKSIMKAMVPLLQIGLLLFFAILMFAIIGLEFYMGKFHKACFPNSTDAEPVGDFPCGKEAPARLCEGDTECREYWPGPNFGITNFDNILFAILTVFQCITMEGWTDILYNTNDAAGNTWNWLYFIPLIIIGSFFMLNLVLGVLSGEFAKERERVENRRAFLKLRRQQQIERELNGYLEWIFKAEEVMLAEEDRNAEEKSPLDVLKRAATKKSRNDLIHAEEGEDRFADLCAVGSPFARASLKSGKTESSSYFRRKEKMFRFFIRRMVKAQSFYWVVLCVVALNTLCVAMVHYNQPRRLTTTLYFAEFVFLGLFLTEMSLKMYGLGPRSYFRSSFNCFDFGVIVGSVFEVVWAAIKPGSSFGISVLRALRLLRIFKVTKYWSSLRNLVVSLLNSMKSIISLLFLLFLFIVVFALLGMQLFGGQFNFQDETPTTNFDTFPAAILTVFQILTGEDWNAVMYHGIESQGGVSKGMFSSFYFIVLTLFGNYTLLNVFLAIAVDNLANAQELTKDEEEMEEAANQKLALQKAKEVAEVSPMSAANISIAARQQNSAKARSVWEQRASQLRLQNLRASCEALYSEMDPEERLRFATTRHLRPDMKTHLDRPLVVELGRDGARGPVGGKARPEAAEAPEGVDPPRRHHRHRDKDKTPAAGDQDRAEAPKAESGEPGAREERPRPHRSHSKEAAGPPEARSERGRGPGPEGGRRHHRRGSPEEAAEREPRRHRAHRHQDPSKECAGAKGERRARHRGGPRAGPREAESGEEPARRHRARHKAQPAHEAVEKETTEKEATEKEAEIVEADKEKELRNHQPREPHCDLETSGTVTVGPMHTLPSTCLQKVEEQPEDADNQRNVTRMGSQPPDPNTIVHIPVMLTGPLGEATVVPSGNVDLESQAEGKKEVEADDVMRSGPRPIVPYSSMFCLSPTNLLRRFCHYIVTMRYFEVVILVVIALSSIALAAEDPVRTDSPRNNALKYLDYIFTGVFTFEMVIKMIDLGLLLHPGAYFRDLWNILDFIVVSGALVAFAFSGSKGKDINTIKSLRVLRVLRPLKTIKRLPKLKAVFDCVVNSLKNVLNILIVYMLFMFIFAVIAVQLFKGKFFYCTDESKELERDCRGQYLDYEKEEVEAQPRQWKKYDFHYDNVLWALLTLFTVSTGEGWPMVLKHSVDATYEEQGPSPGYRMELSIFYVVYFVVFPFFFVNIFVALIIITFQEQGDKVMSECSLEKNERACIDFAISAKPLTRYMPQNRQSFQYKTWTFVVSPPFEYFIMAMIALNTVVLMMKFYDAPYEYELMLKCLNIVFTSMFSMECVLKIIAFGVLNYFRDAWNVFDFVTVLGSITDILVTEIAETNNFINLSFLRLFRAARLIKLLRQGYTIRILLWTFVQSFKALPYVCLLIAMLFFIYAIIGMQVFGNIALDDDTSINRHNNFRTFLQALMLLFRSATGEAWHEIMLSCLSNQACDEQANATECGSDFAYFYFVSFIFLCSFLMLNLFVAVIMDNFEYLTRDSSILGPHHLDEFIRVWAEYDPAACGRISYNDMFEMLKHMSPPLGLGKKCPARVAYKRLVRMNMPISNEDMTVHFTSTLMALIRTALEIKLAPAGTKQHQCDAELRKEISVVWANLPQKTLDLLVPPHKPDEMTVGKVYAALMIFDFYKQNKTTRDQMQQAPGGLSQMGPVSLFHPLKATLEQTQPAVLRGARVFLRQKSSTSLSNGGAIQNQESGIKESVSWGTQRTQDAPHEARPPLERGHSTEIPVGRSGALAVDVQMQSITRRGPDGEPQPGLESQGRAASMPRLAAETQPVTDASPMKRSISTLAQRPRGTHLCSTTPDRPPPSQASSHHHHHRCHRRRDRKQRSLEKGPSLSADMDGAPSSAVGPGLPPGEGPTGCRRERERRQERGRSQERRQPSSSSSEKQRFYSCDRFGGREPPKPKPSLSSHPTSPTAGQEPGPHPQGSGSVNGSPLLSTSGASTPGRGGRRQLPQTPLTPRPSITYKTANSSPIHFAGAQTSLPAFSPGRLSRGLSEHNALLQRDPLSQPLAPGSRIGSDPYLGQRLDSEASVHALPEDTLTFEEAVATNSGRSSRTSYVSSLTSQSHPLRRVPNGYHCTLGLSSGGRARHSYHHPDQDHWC

Row | SMILES | inhibition | inhibition [1]
1 | O=C(NCc1ccccc1)c1ccc2nc(-c3ccco3)c(-c3ccco3)nc2c1 | 55.4% (inactive) | 20.4%
2 | O=C(c1ccccc1)c1ccc2nc(-c3ccco3)c(-c3ccco3)nc2c1 | 76.5% (active) | –
3 | Cc1ccc(CNC(=O)CN2C(=O)NC(C)(c3ccccc3Cl)C2=O)cc1 (configuration not stated) | 6.8% (inactive) | –
4 | CCOC(=O)c1c(-n2cnnn2)sc(C)c1C | -6.3% (inactive) | –
5 | COC(=O)/C=C1/SC(=Nc2ccc(C)cc2C)NC1=O | 0.9% (inactive) | –
6 | CCOC(=O)c1nc2sc3c(c2c(=O)[nH]1)CCCC3 | 29.6% (inactive) and 12.3% (inactive) | –
7 | Cc1ncc(CO)c(/C=N/NC(=S)Nc2cccc(Cl)c2)c1O | 53.7% (active) | –
8 | CCOC(=O)C1CCCN(C(=O)CC(C)c2ccccc2)C1 (configuration not stated) | -3.1% (inactive) | –
9 | CC(=O)Nc1ccc(NC(=O)c2cc(-c3cc(C)c(C)cc3O)n[nH]2)cc1 | -5.1% (inactive) | –
10 | Cc1ccc(C(C)C)c(OCc2ccc(C(=O)N/N=C/c3ccc(O)c(O)c3)cc2)c1 | 20.5% (inactive) | –
11 | Cc1ccc(NC(=O)Cn2sc3nc(C)cc(C)c3c2=O)c(Cl)c1 | 70.3% (active) | –
12 | C=CC#CC1(O)CC(C)[N+](C)(C)CC1C (configuration not stated) | 17.6% (inactive) | –
13 | O=C(NCc1ccc(Cl)cc1)c1nccnc1CO | 11.8% (inactive) | –
14 | CN1CCN(c2c(F)cc3c(=O)c(C(=O)O)cn4c3c2SCC4)CC1 | 53.3% (active) | –
15 | COc1ccccc1CC(=O)Nc1cc(OC)c(NC(=O)c2ccccc2)cc1OC | -5.3% (inactive) | –
16 | COc1ccc(NC(=O)C2=C(C)NC(=O)NC2c2ccccc2[N+](=O)[O-])cc1 (configuration not stated) | -2.6% (inactive) | –
17 | OCC1(CCCc2ccccc2)CCN(Cc2ccc(F)cc2)CC1 | -2.6% (inactive) | –
18 | Cc1cccc(NC(=O)CCN2C(=O)C3C4C=CC(C4)C3C2=O)n1 (configuration not stated) | 22% (inactive) | –
19 | CSc1cccc(NC(=O)c2cc(S(=O)(=O)N3CCCC3)cn2C)c1 | 8.5% (inactive) | –
20 | Cc1ccc(N2C(=O)c3ccc(C(=O)O)cc3C2=O)cc1C | -1.3% (inactive) | –
21 | COc1ccc(S(=O)(=O)N(C)C2CCS(=O)(=O)C2)cc1OC (configuration not stated) | 4.6% (inactive) | –
22 | O=S(=O)(c1ccc(F)cc1)N1CCN(c2ccc(-c3ccccc3)nn2)CC1 | 41.9% (inactive) | –
23 | CCn1c(SCC(=O)NC2CCCCC2)nnc1C(C)NC(=O)c1ccccc1F (configuration not stated) | 8.6% (inactive) | –
24 | Cc1nc2c(c(=O)n1Cc1ccccc1Cl)c1nc3ccccc3nc1n2Cc1ccco1 | 38.1% (inactive) | –
25 | Cc1ccc2c(Cl)c(C(=O)NCC(c3ccco3)N3CCCC3)sc2c1 (configuration not stated) | 3% (inactive) | –

Row | SMILES | inhibition | inhibition [1]
26 | CCN(CC)CCN(C(=O)c1ccc2c(c1)OCCO2)c1nc2ccc(C)cc2s1 | -5.5% (inactive) | –
27 | CCC(C)NC(=S)N(CCc1ccccc1)Cc1cc2cc(OC)c(OC)cc2[nH]c1=O (configuration not stated) | 7.1% (inactive) | –
28 | CSc1nc(N2CCN(CCO)CC2)c2sc3nc(-c4ccco4)c4c(c3c2n1)CCC4 | 64% (active) | –
29 | COCCCN=C1NN=C(c2cc(C)n(Cc3ccco3)c2C)CS1 | 24.8% (inactive) | –
30 | Cc1nc2sc(C(c3cccc(F)c3)N3CCN(C(=O)c4ccco4)CC3)c(O)n2n1 (configuration not stated) | 3.9% (inactive) | –
31 | CCCCP(=O)(CCCC)Cc1ccccc1 | -0.8% (inactive) | –
32 | CC(=O)Nc1nc2c(s1)CCc1ccccc1-2 | -3.5% (inactive) | –
33 | Cc1[nH]n(-c2ccccc2)c(=O)c1C=Nc1ccc(S(N)(=O)=O)cc1 | 0.1% (inactive) | –
34 | O=C(CN1C(=O)C2C3C=CC(C4CC34)C2C1=O)Oc1ccccc1 (configuration not stated) | -1.6% (inactive) | –
35 | COc1cccc(-c2nc(NCc3cccnc3)c3ccccc3n2)c1O | 14.2% (inactive) | –
36 | COc1ccc(/C=N/NC(=O)c2ccc(CN3C(=O)c4cccc5cccc3c45)cc2)cc1O | 71.7% (inactive) | 39.7%
37 | COc1ccc2c(Cl)c(C(=O)N/N=C3\CCCC(=O)C3)sc2c1 | 50.9% (active) | –
38 | CN1C(=O)CSC1=Nc1ccc(Br)cc1 | -4.4% (inactive) | –
39 | O=C1c2ccccc2C(=O)N1C/C=C/CN1C(=O)c2ccccc2C1=O | 0% (inactive) | –
40 | COc1ccc(N2C(=O)N(Cc3ccc(C)cc3)c3ccccc3S2(=O)=O)cc1 | 5.3% (inactive) | –
41 | COC(=O)CCC(NC(=O)c1cc(-c2ccc3c(c2)OCCO3)oc1C)C(=O)OC (configuration not stated) | 61.5% (active) | –
42 | COc1ccc(OC)c(C2CC(=O)N3CN(c4ccccc4F)CSC3=C2C#N)c1 (configuration not stated) | 29.3% (inactive) | –
43 | COc1ccc(NS(=O)(=O)c2cccc(-c3n[nH]c(=S)n3Cc3ccccc3)c2)cc1 | 3.7% (inactive) | –
44 | O=C(COC(=O)/C=C/c1ccc(F)cc1)NCc1ccco1 | 8.8% (inactive) | –
45 | O=c1c2c(nc3nc(NCc4cccc5ccccc45)[nH]n13)CCC2 | 4.9% (inactive) | –
46 | O=C(NN1C(=O)C2CC=C(Cl)CC2C1=O)c1ccncc1 (configuration not stated) | 61.5% (active) | –
47 | Cc1nnc(N/N=C\c2ccc(-c3ccccc3[N+](=O)[O-])o2)n1N | 45% (inactive) | –
48 | O=C(c1csc2c1CCCC2)N1CCN(c2ccccc2)CC1 | -0.9% (inactive) | –
49 | Cc1oc(-c2ccc3c(c2)OCCO3)cc1C(=O)NC(CCC(=O)O)C(=O)O (configuration not stated) | 20.1% (inactive) | –
50 | CNC(=O)CCn1nc(-c2ccc(C)cc2)c2ccccc2c1=O | -2.1% (inactive) | –

Row | SMILES | inhibition | inhibition [1]
51 | COc1cc(NC(=O)c2ccccc2)c(OC)cc1NC(=O)Cc1cccs1 | 51.4% (active) | –
52 | COc1ccc(-c2cc(-c3ccco3)[nH]c(=O)c2C#N)cc1 | 24.8% (inactive) | –
53 | COc1ccc(NC2CCCN(C(=O)c3csc(C(C)C)n3)C2)cc1OC (configuration not stated) | -10% (inactive) | –
54 | O=C1/C(=C/c2ccco2)Cc2ccccc21 | 11.1% (inactive) | –
55 | O=C(CCN1C(=O)S/C(=C\c2ccccc2)C1=O)Nc1ccc(S(=O)(=O)Nc2nccs2)cc1 | -6.5% (inactive) | –
56 | Nc1ccc2nc(-c3cc(Cl)c(N)c(Cl)c3)[nH]c2c1 | 39.9% (inactive) | –
57 | COc1ccc(N2CC(C(=O)N/N=C/c3c[nH]c4ccccc34)CC2=O)cc1 (configuration not stated) | 17.8% (inactive) | –
58 | COc1cc(/C=N/n2cnnc2)ccc1OC(=O)c1ccco1 | 1.6% (inactive) | –
59 | COc1ccc(CNC(=O)COc2cc(=O)n(C)c3ccccc23)cc1 | 13.2% (inactive) | –
60 | Cc1ccc(NC(=O)c2cc(-c3ccc(C)c(C)c3O)n[nH]2)cc1C | 12.1% (inactive) | –
61 | CC1=CC(C)(C)N(C)C(=O)N1c1ccc(Cl)cc1 | -2.6% (inactive) | –
62 | O=c1oc2c(CN3CCCCCC3)c(O)ccc2cc1-c1nc2ccccc2[nH]1 | 65.1% (active) | –
63 | Cc1[nH]n(-c2ccccc2)c(=S)c1C=Nc1ccc([N+](=O)[O-])cc1 | 67% (active) | –
64 | CCCSc1nc(N2CCOCC2)c2c(c1C#N)CC(C)(C)SC2 | 0.4% (inactive) | –
65 | COc1ccc2c(C(=O)CN3CCSCC3)c[nH]c2c1 | 25.2% (inactive) | –
66 | CSc1nc(N2CCN(c3ccccc3)CC2)cc(N2CCN(c3ccccc3)CC2)n1 | 18.7% (inactive) | –
67 | COc1ccc(/C=C(\NC(=O)/C=C/c2ccco2)C(=O)NCCc2nc3ccccc3[nH]2)cc1 | 52.5% (active) | –
68 | COc1cc(C2Nc3cccc4cccc(c34)N2)cc(OC)c1OC(C)=O | 77.3% (active) | –
69 | CCOCCn1c(=NC(=O)c2cc(Cl)sc2Cl)sc2cc(S(N)(=O)=O)ccc21 | 53.8% (active) | –
70 | COc1ccc(-c2noc(N3CCC(C(=O)Nc4ccccc4Cl)CC3)n2)cc1 | 1.9% (inactive) | –
71 | COc1ccc(/C=C2\SC(=S)N(CCC(=O)NCCCN3CCOCC3)C2=O)cc1 | -10.7% (inactive) | –
72 | COc1ccc(CN2C(=O)Cc3c2nc(N)c2c(N)nc(N4CCCCC4)c(C#N)c32)cc1 | 24.2% (inactive) | –
73 | COc1ccccc1CNc1cc(CSc2ccc(Cl)cc2)nc(C)n1 | -1.5% (inactive) | –
74 | CCCN1C2=NCCN2c2ccccc21 | 2.5% (inactive) | –
75 | COC(=O)C1=C(C)N(CCCC(=O)O)C(=O)NC1c1ccc(-c2ccccc2)cc1 (configuration not stated) | -4.2% (inactive) | –

Row | SMILES | inhibition | inhibition [1]
76 | Cc1cc(C(=O)COC(=O)Cn2c(C(F)(F)F)nc3ccccc32)c(C)n1Cc1ccco1 | 1.6% (inactive) | –
77 | CS(=O)(=O)N(CC(=O)Nc1ccc2c(c1)OCCO2)Cc1ccc(Cl)cc1 | -3.3% (inactive) | –
78 | Cc1ccc(S(=O)(=O)N2CCN(CCNC(=O)C(=O)NCc3ccccc3)CC2)cc1 | -2.1% (inactive) | –
79 | CCOC(=O)CSc1nnc(-c2cccnc2)n1C | 0.8% (inactive) | –
80 | C[C@H]1[C@H](C)CC[C@]2(C(=O)O)CC[C@]3(C)C(=CC[C@@H]4[C@@]5(C)C[C@@H](O)[C@H](O)C(C)(C)[C@@H]5CC[C@]43C)[C@H]12 | 45.4% (inactive) | –
81 | Cc1cccc(C=Nc2ccc3c4c(cccc24)CC3)c1O | 7.8% (inactive) | –
82 | CCc1ccc2nc(N(CCCN(C)C)C(=O)c3ccc(S(=O)(=O)N4CCCC4)cc3)sc2c1 | -0.7% (inactive) | –
83 | C[C@H]1c2cccc(O)c2C(O)=C2C(=O)[C@]3(O)C(O)=C(C(N)=O)C(=O)[C@@H](N(C)C)[C@@H]3[C@@H](O)[C@@H]21 | 13.4% (inactive) | –
84 | NC(=S)n1[nH]c(-c2ccc([N+](=O)[O-])cc2)c(N=Nc2ccccc2[N+](=O)[O-])c1=O | 69.4% (inactive) | 20.6%
85 | Cc1cc2ccccn2c1C(=O)c1ccc(NN)c([N+](=O)[O-])c1 | 9.5% (inactive) | –
86 | CC(/C=N/NC(=O)c1cc(-c2ccncc2)nc2ccccc12)=C\c1ccco1 | 43.6% (inactive) | –
87 | N#C/C(=C\c1ccc(C(=O)O)cc1)c1nc2sc3c(c2c(=O)[nH]1)CCCC3 | 73.5% (active) | –
88 | Cc1ccc(CNC(=O)c2ccc3c(c2)NC(=O)CS3)cc1 | -5.9% (inactive) | –
89 | CS(=O)(=O)NCCSCc1c(Cl)cccc1Cl | 28.1% (inactive) | –
90 | N#CC1(C#N)[C@@H](C(=O)C23CC4CC(CC(C4)C2)C3)C12CCOCC2 | 0% (inactive) | –
91 | O=C(NCC1CCCO1)/C(=C/c1ccccc1)NC(=O)c1ccccc1 (configuration not stated) | -11.4% (inactive) | –
92 | Cc1ccc(C(=O)O)cc1-c1ccc(/C=C2\SC(=O)N(CC(=O)Nc3ccccc3)C2=O)o1 | 24% (inactive) | –
93 | O=C(Nc1cccc(S(=O)(=O)NC2=NCCCCC2)c1)c1cc(-c2ccco2)nc2ccccc12 | 40.5% (inactive) | –
94 | O=C(O)c1cccc(-c2ccc(/C=c3/sc4nc5ccccc5n4c3=O)o2)c1 | 26.7% (inactive) | –
95 | COc1ccc(/C=C(/CC(=O)Nc2ccccc2)c2nc3ccccc3s2)cc1 | 13% (inactive) | –
96 | Fc1ccc(Nc2nc3ccccc3s2)cc1 | 3.5% (inactive) | –
97 | O=C(Nc1cccc(Cl)c1)Nc1ccccc1C(=O)NCc1ccco1 | 3.4% (inactive) | –
98 | CC(=O)c1sc2nc(CSc3nncn3C)[nH]c(=O)c2c1C | 22.1% (inactive) | –
99 | Cc1c(-c2ccnc3cc(C(=O)O)nn23)cnn1C | 49.5% (inactive) | –
